Where “and” joins values, the source holds several entries; their conditions need not be identical. Equal entries are not always repeated. Screen size: about 6,400 compounds; about 610 (9.5%) were called active. No stated cut-off is given here; in the data, active means activity change below about -70%; inconclusive means no clear call, values can overlap the other calls; inactive means above that. The list comes from a sample in which actives are over-represented; it also holds similar structures and randomly drawn compounds. Where a structure was tested more than once in an assay, its records may differ in their call.

This assay is described as follows: Toxoplasma gondii ME49Luc growth in HeLa cells, luciferase, no IFN-y, primary screen (AID 1259421). As to conditions: T. gondii ME49Luc in HeLa, 72 h, stronger effect = lower value, concentration not given here.
Consider `CC(C)(C)NC(=O)[C@H]1CCC2C3CCC4NC(=O)C=C[C@]4(C)C3CC[C@@]21C` (stereo partly drawn), for which the activity change, negative = inhibition is 13.3% (inactive).

`O=[N+]([O-])c1nccn1CC(O)CN1CCCCC1` (stereo not drawn): the activity change, negative = inhibition was -0.914% (inactive).

As to `O=C(O)[C@H](Cc1ccc(Nc2nccc3ccncc23)cc1)NC1=C(Br)C(=O)C12CCCCC2`, the activity change, negative = inhibition is -35.7% (inactive).

As for `Cc1ccc2c(=O)c3ccccc3n(CCCN)c2c1C`, the activity change, negative = inhibition was -91.1% (active) and -77% (active).

Consider `C=C[C@@]1(C)CC(=O)[C@@]2(O)[C@](C)(O1)[C@@H](O)[C@@H](O)C1C(C)(C)CC[C@H](O)[C@@]12C` (stereo partly drawn), for which the activity change, negative = inhibition is 11.2% (inactive).

As for `Nc1ncnc2nc[nH]c12`, the activity change, negative = inhibition is 5.62% (inactive).

In the case of `Cc1ccc2c(Cl)cc(Cl)c(O)c2n1`, the activity change, negative = inhibition is -84% (active).

As to `C=C1/C(=C\C=C2/CCC[C@]3(C)[C@@H]([C@H](C)CC[C@@H](O)C(C)C)CC[C@@H]23)C[C@@H](O)C[C@@H]1O`, the activity change, negative = inhibition is 3.62% (inactive).

As to `COc1cc(-c2ccc(=O)[nH]n2)ccc1OC(F)F`, the activity change, negative = inhibition was -98.8% (active) and -89.5% (active).

`CCCCCCCCCCCCN1CCCCCC1=O`: the activity change, negative = inhibition is 10.1% (inactive).

On to `CC(C)S(=O)(=O)NC[C@H](C)c1ccc(-c2ccc(CCNS(C)(=O)=O)cc2)cc1`, for which the activity change, negative = inhibition is 8.52% (inactive).

Consider `CNC(=O)c1cc(COc2nnc(Nc3ccc(Cl)cc3)c3ccoc23)ccn1`, for which the activity change, negative = inhibition was -9.12% (inactive).

With `O=c1c2cc(O)c(O)cc2oc2cc(O)c(C3O[C@H](CO)[C@H](O)[C@@H](O)[C@H]3O)c(O)c12` (stereo partly drawn), the activity change, negative = inhibition is 3.15% (inactive).

On to `C=C[C@@]1(C)CC(=O)[C@@]2(O)[C@](C)(O1)[C@@H](OC(C)=O)[C@@H](O)C1C(C)(C)CC[C@H](O)[C@@]12C` (stereo partly drawn), for which the activity change, negative = inhibition is 6.95% (inactive).

For `CC(=O)O[C@H]1CC[C@@]2(C)C(C[C@@H](OC(C)=O)[C@@]3(C)C4=CC(=O)O[C@@H](c5ccoc5)[C@]4(C)CCC23)C1(C)C` (stereo partly drawn), the activity change, negative = inhibition is 15% (inactive).

On to `CN(C)c1nc(N)c(C(=O)Nc2cccnc2)nc1Cl`, for which the activity change, negative = inhibition is 157% (inactive) and 219% (inactive).

With `O=C(C(c1ccccc1)c1ccccc1)N1CCN(CC(O)COc2cccc3ncccc23)CC1` (stereo not drawn), the activity change, negative = inhibition is 10.1% (inactive).

For `CC(=O)OCC(=O)[C@@]1(O)[C@H](C)CC2C3CCC4=CC(=O)C=C[C@]4(C)[C@@]3(F)[C@@H](O)C[C@@]21C` (stereo partly drawn), the activity change, negative = inhibition was -8.27% (inactive).

For the molecule `Nc1ncnc2c1ncn2C1OC(COP(=O)(O)O)C(O)C1O` (stereo not drawn) (tested in a mixture with another compound), the activity change, negative = inhibition is 1.1% (inactive).

`CCCCCCCCNC(=O)C(Cc1ccc(OCc2ccncc2)cc1)NC(=O)C1CCC(CN)CC1` (stereo not drawn): the activity change, negative = inhibition is 20.5% (inactive).

For `C#CCN(C)CCCOc1ccc(Cl)cc1Cl`, the activity change, negative = inhibition is 20.2% (inactive) and 29.2% (inactive).

With `COc1c(C)c2c(c(O)c1C/C=C(/C)CCC(=O)O)C(=O)OC2`, the activity change, negative = inhibition is -79.6% (active).

On to `Cc1ccccc1N=Nc1ccc(NC(=O)c2ccnn2C)c(C)c1`, for which the activity change, negative = inhibition was -4.39% (inactive).

Consider `O=S(=O)(O)c1ccc(O)cc1`, for which the activity change, negative = inhibition is 0.395% (inactive).

Consider `CCN1CCN(Cc2ccc(Nc3ncc(F)c(-c4cc(F)c5nc(C)n(C(C)C)c5c4)n3)nc2)CC1`, for which the activity change, negative = inhibition is -82.7% (active).

`C[N+]1(C)[C@@H]2CC(OC(=O)C(O)(c3cccs3)c3cccs3)C[C@H]1[C@@H]1O[C@@H]12` (stereo partly drawn): the activity change, negative = inhibition was 13.9% (inactive).

With `O=C(CCCN1CCC(O)(c2ccc(Cl)cc2)CC1)c1ccc(F)cc1`, the activity change, negative = inhibition is 7.06% (inactive) and 15.9% (inactive).

In the case of `CC(C)c1ccc2c(c1)C(N1CCN(CCO)CC1)Cc1ccc(F)cc1S2` (stereo not drawn), the activity change, negative = inhibition is -37.4% (inactive).

`CN(Cc1cnc2nc(N)nc(N)c2n1)c1ccc(C(=O)NC(CCC(=O)O)C(=O)O)cc1` (stereo not drawn): the activity change, negative = inhibition was -57.2% (inactive) and 1.6% (inactive).

Regarding `COC(=O)[C@@]1(C)CCC[C@]2(C)c3ccc(O)c(C(C)C)c3CCC12` (stereo partly drawn), the activity change, negative = inhibition is -72.7% (active).

With `CS(=O)(=O)c1ccc(C(=O)Nc2ccc(Cl)c(-c3ccccn3)c2)c(Cl)c1`, the activity change, negative = inhibition was 19.4% (inactive).

Take `O=C(Cc1ccc(-c2ccc(OCCN3CCOCC3)cc2)cn1)NCc1ccccc1`: the activity change, negative = inhibition was -55.5% (inactive).

As for `COc1ccc(N2CCOCC2)c2sc(NC(=O)N3CCC(C)(O)CC3)nc12`, the activity change, negative = inhibition was 12.2% (inactive).

For the molecule `CC(C)(N)C(=O)N[C@H](COCc1ccccc1)C(=O)N1CCC2(CC1)CN(S(C)(=O)=O)c1ccccc12`, the activity change, negative = inhibition is 5.12% (inactive).

Turning to `CCCCCCCCCCCCCCCC(=O)OC(C)C`, the activity change, negative = inhibition is 3.86% (inactive).

With `CC(C)(C)NCC(O)COc1cccc2c1CCCC2=O` (stereo not drawn), the activity change, negative = inhibition is 12.5% (inactive) and -6.73% (inactive).

In the case of `CC(C)CCCC(C)[C@H]1CCC2C3C(=O)C=C4C[C@@H](O)CC[C@]4(C)C3CC[C@@]21C` (stereo partly drawn), the activity change, negative = inhibition is -7.52% (inactive).

On to `CS(=O)(=O)N1CCN(Cc2cc3nc(-c4cccc5[nH]ncc45)nc(N4CCOCC4)c3s2)CC1`, for which the activity change, negative = inhibition is -19.3% (inactive).

For `N#Cc1cc(-c2n[nH]c(-c3ccncc3)n2)ccn1`, the activity change, negative = inhibition was 17.6% (inactive).

Turning to `CCC(CC)C(c1ccc(Nc2nc3ccccc3s2)cc1)n1cncn1` (stereo not drawn), the activity change, negative = inhibition is 4.5% (inactive).

Turning to `CCOc1cc(C(=O)Nc2ccc(Cl)c(-c3nc4ccccc4[nH]3)c2)cc(OCC)c1OCC`, the activity change, negative = inhibition is -69.9% (inactive).

Turning to `NC(=O)c1[nH]cnc1O`, the activity change, negative = inhibition is 5.36% (inactive).

Take `CC(C)(C)n1nc(-c2ccc(Cl)cc2)c2c(N)ncnc21`: the activity change, negative = inhibition is -91.7% (active).

Turning to `CC1(C)O[C@@H]2CC3C4CCC5=CC(=O)CCC5(C)C4(F)C(O)CC3(C)[C@]2(C(=O)CCl)O1` (stereo partly drawn), the activity change, negative = inhibition is -3.24% (inactive) and 2.55% (inactive).

As to `CC(C)(S)C(=O)N[C@@H](CS)C(=O)O`, the activity change, negative = inhibition was -3.42% (inactive).

For `COc1ccc(C[C@H](C)NC[C@@H](O)c2ccc(O)c(NC=O)c2)cc1`, the activity change, negative = inhibition was 14.6% (inactive) and 0.747% (inactive).

`C#Cc1cnc2[nH]c(=O)n(C(CC)CC)c2n1`: the activity change, negative = inhibition was 0.376% (inactive).

In the case of `CCCCC(=O)O[C@]1(C(=O)CO)[C@@H](C)CC2C3CCC4=CC(=O)C=C[C@]4(C)[C@@]3(F)C(O)C[C@@]21C` (stereo partly drawn), the activity change, negative = inhibition was 1.05% (inactive).

With `CCN(CC)CCOc1ccc(/C(=C(\Cl)c2ccccc2)c2ccccc2)cc1`, the activity change, negative = inhibition was -69.8% (inactive) and -52.9% (inactive).

For `COc1ccccc1N1CCN(CCCCN2C(=O)CCC2=O)CC1`, the activity change, negative = inhibition was -10.5% (inactive) and 6.09% (inactive).

In the case of `C=CC(=O)Nc1ccc2ncnc(Nc3cccc(Br)c3)c2c1`, the activity change, negative = inhibition is -18.1% (inactive).

For the molecule `CC(=O)c1ccc(NS(C)(=O)=O)c(Oc2ccc(F)cc2F)c1`, the activity change, negative = inhibition was 22.3% (inactive).

Consider `CC(C)(C)c1ccc(C(O)CCCN2CCC(C(O)(c3ccccc3)c3ccccc3)CC2)cc1` (stereo not drawn), for which the activity change, negative = inhibition is -86.1% (active) and 8% (inactive).

As to `CCN(CC)CCC(=O)N1c2ccccc2Sc2ccc(Cl)cc21`, the activity change, negative = inhibition is 17.9% (inactive).

For the molecule `COc1ccc(/C=C/C(=O)c2ccc(O)cc2O)cc1`, the activity change, negative = inhibition was 82.9% (inactive).

Regarding `C[C@@H]1CC2C3CCC4=CC(=O)C=C[C@]4(C)[C@@]3(F)[C@@H](O)C[C@]2(C)[C@@]1(O)C(=O)COP(=O)(O)O` (stereo partly drawn), the activity change, negative = inhibition was 0.571% (inactive) and -5.12% (inactive).

On to `CS(=O)(=O)Oc1ccc2c(NC(N)=O)c(C(=O)c3ccc(Cl)cc3Cl)oc2c1`, for which the activity change, negative = inhibition is 6% (inactive) and -81.6% (active).

On to `CCOC(=O)c1ccc(OCCC2CCN(c3ccc(C)nn3)CC2)cc1`, for which the activity change, negative = inhibition is 9.97% (inactive).

Take `N=C(CC(O)COc1ccccc1-c1ccccc1)N1CCCCC1` (stereo not drawn): the activity change, negative = inhibition is 10.7% (inactive).

Regarding `Cc1onc(-c2ccccc2)c1C(=O)N[C@@H]1C(=O)N2[C@@H](C(=O)O)C(C)(C)S[C@@H]12`, the activity change, negative = inhibition is 3.42% (inactive).

On to `O=C(O)CCc1c[nH]c2ccccc12`, for which the activity change, negative = inhibition was 16.9% (inactive).

Consider `CC1=C(CC(=O)O)c2cc(F)ccc2/C1=C\c1ccc(S(C)=O)cc1` (stereo not drawn), for which the activity change, negative = inhibition is 13.1% (inactive) and -5% (inactive).

On to `O=C(O)CC(O)(CC(=O)[O][Bi]1[O]C(=O)CC(O)(CC(=O)O)C(=O)[O]1)C(=O)O` (stereo not drawn), for which the activity change, negative = inhibition is 22.8% (inactive).

With `COCc1c(C(C)C)nc(C(C)C)c(/C=C/[C@@H](O)C[C@@H](O)CC(=O)O)c1-c1ccc(F)cc1`, the activity change, negative = inhibition is -88.4% (active).

Consider `O/N=C/c1cc[n+](COC[n+]2ccc(/C=N/O)cc2)cc1`, for which the activity change, negative = inhibition is 8.88% (inactive).

For the molecule `Oc1ccc2c(c1)OCC1(O)Cc3cc(O)c(O)cc3C21` (stereo not drawn), the activity change, negative = inhibition is -0.693% (inactive).

With `COC(=O)C(Cc1ccc(OCCn2c(=O)sc3cc(C(=O)c4ccccc4)ccc32)cc1)C(=O)OC`, the activity change, negative = inhibition is 18.5% (inactive).

As for `C#C[C@]1(O)CC[C@H]2[C@@H]3CCC4=CC(=O)CC[C@@H]4[C@H]3CC[C@@]21CC`, the activity change, negative = inhibition was -67.7% (inactive).

`CN(C)N=Nc1ccc(C(=O)O)cc1`: the activity change, negative = inhibition is 17.4% (inactive).

For `Cn1cc(-c2[nH]c3cc(NC(=O)[C@H](N)C4CCCCC4)cc4c3c2C=NNC4=O)cn1`, the activity change, negative = inhibition was -91.8% (active) and -59.2% (inactive).

As for `CN1[C@@H]2CC[C@@H]1CC(OC(c1ccccc1)c1ccccc1)C2` (stereo partly drawn), the activity change, negative = inhibition is 11.3% (inactive).

With `O=C1Cc2c([nH]c3ccc(Br)cc23)-c2ncccc2N1`, the activity change, negative = inhibition was 206% (inactive).

For `COc1ccc(-c2ccc3ncc4c(c3c2)n(-c2ccc(N3CCNCC3)c(C(F)(F)F)c2)c(=O)n4C)cn1`, the activity change, negative = inhibition is -88.5% (active).

(Values after PubChem BioAssay AID1259421 (Broad Institute, 2018).)
